The campaign covered roughly 360,000 compounds. About 1,200 (0.33%) were called active. This excerpt belongs to a sample that is enriched for actives. Values without a mark were called inactive. Cut-off read from the data, not from the text of the source: active = inhibition above about 37%; inactive = the rest.
Biological target: Small ubiquitin-related modifier 1 (Homo sapiens) (UniProt P63165)
Assay: modulators of SUMO1 protein-protein interactions, primary screen, biochemical, uHTS (AID 602429)
Conditions: SUMO1 binding to a labelled peptide, TR-FRET, 1 h; at 20 µM; active compounds read high

Small ubiquitin-related modifier 1 (Homo sapiens), sequence (P63165 whole entry, looked up): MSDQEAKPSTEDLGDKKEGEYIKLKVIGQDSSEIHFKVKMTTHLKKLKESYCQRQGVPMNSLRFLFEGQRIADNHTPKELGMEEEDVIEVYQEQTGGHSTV

| Compound | inhibition |
| --- | --- |
| CCCc1nn(C)c2c(=O)[nH]c(-c3cc(S(N)(=O)=O)ccc3OCC)nc12 | 3.1% |
| COc1ccc(NC(=S)N2CCC(NC(=O)c3cccc(F)c3)CC2)cc1 | 4.71% |
| Cc1cc(C)c(-c2csc(NC(=O)CCCc3nc4ccccc4c(=O)[nH]3)n2)c(C)c1 | 0.192% |
| O=S(=O)(NCCSc1ccccn1)c1ccc(Cl)cc1 | -0.907% |
| CC(=O)Nc1ccc(S(=O)(=O)N2CCC(C(=O)N[C@@H](Cc3ccccc3)C(=O)O)CC2)cc1 | 0.0701% |
| O=C(NNC(=S)NC(=O)c1cn(-c2ccccc2)nc1-c1ccccc1)c1ccncc1 | 7.64% |
| CCOc1ccc2[nH]c(=S)sc2c1 | 6.23% |
| COc1nc(N(C)C)nc(N2CC(=O)N(CCNS(=O)(=O)c3ccc(C)cc3)C2=N)n1 | 44% (active) |
| O=C(NCc1ccccc1)C(c1ccc(F)cc1)N1CCN(C(=O)C2CCCO2)CC1 (stereo unspecified) | -1.69% |
| CN(C(=O)COC(=O)c1cc(-c2ccco2)nc2ccccc12)C1CCS(=O)(=O)C1 (stereo unspecified) | 105% (active) |
| CSc1cc(C)n(-c2ccccc2C)c(=S)c1C(C)=O | -3.72% |
| CCN(c1ccccc1)S(=O)(=O)c1cccc(C(=O)NCc2ccccc2CN2CCOCC2)c1 | -2.56% |
| COc1ccc2c(CC(=O)Nc3nnc(C4CC4)s3)coc2c1 | -1.1% |
| N#CC1(NC(=O)COC(=O)CSc2ccc(F)cc2)CCCCC1 | 1.24% |
| COc1ccc(CC(=O)Nc2ccc(-c3nnc(-c4ccc(C)cc4)o3)cc2)cc1 | 52% (active) |
| CN1C(=O)c2ccccc2C(C(=O)NCCCN2CCCC2)C1c1c[nH]c2ccccc12 (stereo unspecified) | 3% |
| O=C(CSc1nc(C2CC2)nc2ccccc12)Nc1ccc2c(c1)OCCO2 | -1.95% |
| O=C(COc1coc(CN2CCN(c3ccccc3F)CC2)cc1=O)N1CCc2ccccc21 | 47.1% (active) |
| CCCCCc1nnc(NC(=O)c2ccc(=O)n(C)n2)s1 | -5.45% |
| CCCCCCCCn1c2c(c(=N)c3c1CCC3)CCCC2 | -1.62% |
| C[C@H]([C@@H](O)[C@@H](O)[C@@H](C)C(C)(C)C)[C@H]1CC[C@H]2C3CC[C@H]4C[C@H](OS(=O)(=O)O)[C@@H](OS(=O)(=O)O)C[C@]4(C)[C@H]3CC[C@]12C (stereo partly specified) | 57.1% (active) |
| CCOc1ccc(C(=O)Nc2cccc(SC)c2)cc1 | -1.79% |

| Compound | inhibition |
| --- | --- |
| COc1ccc(NC(=O)CSc2nnnn2-c2cccc(OC)c2)cc1 | -3.25% |
| O=C(Nc1ccc(C2CC2(Cl)Cl)cc1)c1cccc([N+](=O)[O-])c1 (stereo unspecified) | -19.7% |
| COc1nc(Oc2ccc(=O)n(C)n2)nc(N(C)C)n1 | -2.1% |
| O=C(O)c1ccccc1-c1ccccc1C(=O)Nc1ccccc1Br | -0.773% |
| Oc1c(Cl)cc(Cl)c(Cl)c1Cc1c(O)c(Cl)cc(Cl)c1Cl | 68.6% (active) |
| O=C(COC(=O)c1cc(=O)[nH]c2ccccc12)Nc1nc(-c2cccc(Br)c2)cs1 | 2.92% |
| COc1ccccc1NC(=O)C1=C(C)Nc2nc3ccccc3n2C1c1cccs1 (stereo unspecified) | -1.24% |
| Cc1cc(S(=O)(=O)c2cc3ccc(O)c(C)c3oc2=O)ccc1F | -12.4% |
| CC1(C)CC(=O)C(C=NCc2cccnc2)=C(O)C1 | -0.212% |
| CCC(C)N1C(=O)S/C(=C/c2ccc(Sc3nc4ccccc4[nH]3)o2)C1=O (stereo unspecified) | -5.85% |
| CCN1CCCC1CNC(=O)Cn1cnc2ccc(S(=O)(=O)N3CCC(C)CC3)cc2c1=O (stereo unspecified) | -2.59% |
| Cc1ccsc1/C=N/n1c(=S)[nH]nc(C)c1=O | -0.0625% |
| CCc1nn(CC(=O)N2CCN(c3cc(C)ccc3C)CC2)c(=O)c2cc3occc3n12 | 2.09% |
| Cc1nc([N+](=O)[O-])cn1CC(=O)Nc1ccc2c(c1)OCO2 | -6.05% |
| CCOc1ccc(NC(=O)c2ccc(NC(=O)C3CCCO3)cc2)cc1 (stereo unspecified) | 1.59% |
| CCOC(=O)C1=C(COC(=O)[C@H](C)NS(=O)(=O)c2ccccc2F)NC(=O)NC1C (stereo partly specified) | 2.53% |
| CCC(C(=O)N1CCOCC1)n1c(C(=O)OC)cc2occc21 (stereo unspecified) | 0.0718% |
| O=c1c2cc([N+](=O)[O-])ccc2nc2n1CCC2 | -38.3% |
| COc1cc(C2C(C(=O)Nc3ccccc3OC)=C(C)Nc3ncnn32)ccc1O (stereo unspecified) | -0.861% |
| O=C(CCNC(=O)c1ccc(Br)cc1)Nc1cccc(S(=O)(=O)N2CCCCC2)c1 | 0.625% |
| COc1ccc(C(=O)N/N=C(\C)CC(=O)Nc2ccc(Cl)cn2)cc1 | -4.09% |
| Cc1ccc(S(=O)(=O)N2CCN(C(=O)Cn3c(=O)cnc4ccccc43)CC2)c(C)c1 | -18.5% |

| Compound | inhibition |
| --- | --- |
| N#C/C(=C/c1cccc([N+](=O)[O-])c1)c1nnc2n1CCCCC2 | -13.1% |
| COc1ccccc1CNS(=O)(=O)c1cc(C(=O)NCc2ccccn2)c(Cl)cc1Cl | -1.08% |
| COc1ccc(C(=O)NC2(C(F)(F)F)NC(=O)N(CCCc3ccccc3)C2=O)c(OC)c1OC (stereo unspecified) | 7.81% |
| COc1cc(Nc2nc3ccc(Cl)cc3n3cnnc23)cc(OC)c1OC | -1.84% |
| O=C1C2C3C=CC(C4CC34)C2C(=O)N1c1nccs1 (stereo unspecified) | 0.623% |
| Cc1cc2cc3n(c2nn1)N=C(Cl)CC3 | -9.97% |
| Cc1nc(-c2ccccc2)sc1-c1nnc(C2CC2)o1 | -25.8% |
| CCC(CC)c1nnc(NC(=O)C2CCN(C(=O)c3ccco3)CC2)s1 | 0.246% |
| Cc1ccc(CCN2CC(C(=O)O)CC2=O)cc1 (stereo unspecified) | 0.0169% |
| ONC(=Nc1ccccc1)c1ccccc1Cl | 0.653% |
| C=CC(=O)Nc1ccc(Nc2ccnc(Nc3ccc(N4CCN(C)CC4)cc3)n2)cc1 | 88.3% (active) |
| Cc1ccccc1S(=O)(=O)Cc1ccc(C(=O)NCCN2CCCCC2C)o1 (stereo unspecified) | -2.78% |
| Cc1ccc(S(=O)(=O)NCCSC(C)(C)C)cc1 | 2.52% |
| COCCNC(=O)Nc1ccc2nc(-c3ccco3)c(-c3ccco3)nc2c1 | 64.2% (active) |
| OC(COc1ccccc1)CN1CCN(c2cccc(Cl)c2)CC1 (stereo unspecified) | 49.6% (active) |
| COc1cccc(NC(=O)C(Sc2nc3ccccc3c(=O)n2CC(C)C)c2ccccc2)c1 (stereo unspecified) | 1.55% |
| COc1ccc2[nH]c3c(C)c4cc[n+](C)cc4c(C)c3c2c1 | 61.3% (active) |
| Nc1ccc2[nH]c(=S)sc2c1 | 65% (active) |
| CC(=O)Nc1cc(-c2ccc(N3CCN(C)CC3)cc2)cn2c(-c3ccc(F)cc3)cnc12 | -43.3% |
| CCCn1c(N)c(C(=O)CSc2nc3ccccc3c(=O)n2-c2ccc(OC)cc2)c(=O)[nH]c1=O | 46.9% (active) |
| CCOC(=O)C1=C(C)NC(C)=C(C(=O)OCC)C1C1=COCCO1 | -7.71% |
| COc1ccc(-c2csc(C(O)c3cccc(Cl)c3)n2)cn1 (stereo unspecified) | -2.47% |

| Compound | inhibition |
| --- | --- |
| O=C(Nc1cccnc1)c1cc2cc(Br)ccc2oc1=O | 79% (active) |
| O=C(CSc1cccc[n+]1[O-])NCCCc1ccccc1 | -1.78% |
| CCCCn1c(N)c(N(CC(C)C)C(=O)C2CSC3(C)CCC(=O)N23)c(=O)[nH]c1=O (stereo unspecified) | 2.07% |
| COc1cc(CCN=Cc2ccccc2O)c([N+](=O)[O-])cc1OC | -13% |
| COc1cccc(NC(=O)COc2cccnc2[N+](=O)[O-])c1 | -32.4% |
| Cc1ccc(NC(=O)c2oc(=O)c3ccccc3c2-c2ccccc2)c(C)c1 | 3.85% |
| O=C(CCS(=O)(=O)c1ccc(Br)cc1)NCCc1ccc(Cl)cc1 | 15.1% |
| COc1cccc2c1C(=O)c1c(O)c3c(c(O)c1C2=O)CC(O)(C(C)=NNC(=O)c1ccc(Cl)c(Cl)c1)CC3OC1CC(N)C(O)C(C)O1 (stereo unspecified) | 111% (active) |
| COc1ccc(OC)c(NC(=S)N2CCc3ccccc3C2)c1 | 0.375% |
| CCCc1cc(=S)n2c([nH]c3ccccc32)c1C#N | 45.4% (active) |
| COc1ccc(-n2nnnc2SCC(=O)NCc2cccs2)cc1 | 43.1% (active) |
| COC(=O)c1cccc(NC(=O)CN2CCC(NC(=O)c3cc(OC)c(OC)c(OC)c3)CC2)c1 | 4.74% |
| CC(=O)N1c2ccc(S(=O)(=O)N3CCCC(C(=O)Nc4cccc(F)c4)C3)cc2CC1C (stereo unspecified) | 1.06% |
| CCOC(=O)c1c(-c2cccc(N)c2)cn2ccccc12 | -5.65% |
| CCC(C)CCN1CCN=C1N(C)C (stereo unspecified) | 1.08% |
| CCOc1ccc(N(CC(=O)NCC2CCCO2)S(=O)(=O)c2ccc(C)cc2)cc1 (stereo unspecified) | 6.75% |
| O=C(Nc1ccccc1C(=O)N1CCCCC1)c1ccco1 | -3.94% |
| O=C(NNC(=O)c1ccc(-c2ccccc2)cc1)Nc1ccccc1 | 2.2% |
| Cc1onc(-c2ccccc2)c1C(=O)NNC(=S)NC(=O)c1ccc(F)cc1 | 61.3% (active) |
| Nc1ccc2nc3c(=O)[nH]c(=S)[nH]c3nc2c1 | 92.6% (active) |

Reference: PubChem BioAssay AID602429 (Sanford-Burnham Center for Chemical Genomics, 2012)
